Source: PubChem BioAssay (NCI)
About 79,000 compounds went through this panel and 15% of them were active in at least one assay; those are over-represented in the sample as a whole. Activity calls are given as the source filed them. Rule as the data show it: active = growth inhibition above about 70%; inactive = the rest.

How the values were obtained:
[1] = NCI Yeast Anticancer Drug Screen. Data for the wt1 strain (AID 149);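 also: 0% = growth of vehicle-treated wt1 cultures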; conditions: S. cerevisiae wt1 strain (SPY 50644) growth inhibition, hits give high values
In short: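 Yeast wt1 strain exposed to compounds; growth inhibition measured relative to vehicle-treated controls.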

[2] = NCI Yeast Anticancer Drug Screen. Data for the rad50EPP+ strain (AID 151);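 also: 0% = growth of vehicle-treated control cultures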; conditions: S. cerevisiae rad50 mutant strain, hits give high values
In short: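 Yeast strain carrying rad50 alteration (rad50EPP+) exposed to compounds; growth inhibition measured relative to vehicle-treated controls.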

[3] = NCI Yeast Anticancer Drug Screen. Data for the mgt1 strain (AID 153); conditions: S. cerevisiae mgt1 mutant growth inhibition, hits give high values
In short: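 Yeast mgt1 strain (DNA repair/cell-cycle alteration panel) exposed to compounds; growth inhibition measured relative to vehicle-treated controls.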

[4] = NCI Yeast Anticancer Drug Screen. Data for the rad50 strain (AID 155);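 also: 0% = growth of vehicle-only cultures of the same strain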; conditions: S. cerevisiae rad50 strain growth inhibition, hits give high values
In short: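 Yeast carrying a defined DNA repair defect were exposed to test compounds, and growth was compared with vehicle-treated controls to give percent inhibition.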

[5] = NCI Yeast Anticancer Drug Screen. Data for the mec2-1 strain (AID 157); conditions: S. cerevisiae mec2-1 strain, hits give high values
In short: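 mec2-1 yeast strain, carrying an alteration in DNA damage repair or cell cycle control, was exposed to compounds; growth inhibition was measured relative to vehicle-treated controls.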

[6] = NCI Yeast Anticancer Drug Screen. Data for the sgs1 mgt1 strain (AID 161);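 also: 0% = growth of cultures given vehicle only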; conditions: S. cerevisiae sgs1 mgt1 strain, hits give high values
In short: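 This yeast growth screen uses a strain with defined DNA-repair lesions; compound-treated growth is compared with vehicle-treated growth.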

[7] = NCI Yeast Anticancer Drug Screen. Data for the CLN2oe strain (AID 163);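 also: 0% = growth of vehicle-only control cultures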; conditions: S. cerevisiae CLN2oe strain, hits give high values
In short: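 Yeast cells carrying a defined cell-cycle control alteration were exposed to test compounds. Growth inhibition was scored against vehicle-treated control cultures.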

[8] = NCI Yeast Anticancer Drug Screen. Data for the cln2 rad14 strain (AID 165);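 also: 0% = growth equal to vehicle treated cultures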; conditions: S. cerevisiae cln2 rad14 strain, hits give high values
In short: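 Yeast carrying cln2 and rad14 alterations (cell cycle control and DNA damage repair) were exposed to compounds. Growth inhibition was measured against vehicle-treated controls.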

[9] = NCI Yeast Anticancer Drug Screen. Data for the bub3 strain (AID 167); conditions: S. cerevisiae bub3 mutant strain, hits give high values
In short: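 Compounds were applied to a genetically altered yeast strain carrying a cell-cycle control defect. Growth inhibition was scored against vehicle-treated controls.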

[10] = NCI Yeast Anticancer Drug Screen. Data for the wt2 strain (AID 169);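 also: 0% = growth of vehicle-treated yeast cultures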; conditions: S. cerevisiae wt2 strain growth inhibition, hits give high values
In short: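 Yeast cells were exposed to test compounds, and growth inhibition was measured relative to vehicle-treated controls.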

[11] = NCI Yeast Anticancer Drug Screen. Data for the mlh1 strain (AID 171);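 also: 0% = growth of vehicle-treated control cultures of the same strain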; conditions: S. cerevisiae mlh1 strain growth inhibition, hits give high values
In short: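 Yeast carrying a defined genetic alteration in DNA damage repair or cell cycle control were exposed to test compounds. Growth inhibition was measured relative to vehicle-treated controls.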

[12] = NCI Yeast Anticancer Drug Screen. Data for the sgs1 strain (AID 173);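 also: 0% = growth of vehicle-only control cultures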; conditions: S. cerevisiae sgs1 mutant, hits give high values
In short: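 Yeast mutant strains carrying defined defects in DNA damage repair or cell cycle control were exposed to test compounds. Growth inhibition was scored against vehicle-treated controls.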

[13] = NCI Yeast Anticancer Drug Screen. Data for the mlh1 rad18 strain (AID 175); conditions: S. cerevisiae mlh1 rad18 strain growth inhibition, hits give high values
In short: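 Growth inhibition of the yeast strain was measured after compound exposure and expressed relative to vehicle-treated controls. The strain carries defined defects in DNA damage repair.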

[14] = NCI Yeast Anticancer Drug Screen. Data for the rad18 strain (AID 177); conditions: S. cerevisiae rad18 mutant growth inhibition, hits give high values
In short: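 Yeast carrying a defined DNA damage repair alteration were exposed to compounds. Growth inhibition was expressed relative to vehicle-treated controls.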

[15] = NCI Yeast Anticancer Drug Screen. Data for the rad14 strain (AID 159);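 also: 0% = growth of vehicle-treated control cultures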; conditions: S. cerevisiae rad14 strain growth inhibition, hits give high values
In short: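 Yeast cells carrying a defined DNA-repair defect were exposed to compounds, and growth inhibition was calculated relative to vehicle-treated control cultures.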

[16] = at 5.0 µM (retest, dose inferred, filed as 0.5)
[17] = at 50.0 µM (retest, dose inferred, filed as 5.0)

Measured: growth inhibition

O=P(C(=S)Nc1c(Cl)cccc1Cl)(c1ccccc1)c1ccccc1
inactive: [1]; at 1.2 µM 31% | [1]; at 3.7 µM 25% | [1]; at 11.0 µM 18% | [1]; at 33.0 µM 24% | [2]; at 1.2 µM 6% | [2]; at 3.7 µM 8% | [2]; at 11.0 µM 24% | [2]; at 33.0 µM 19% | [2]; at 100.0 µM 31% | [3]; at 1.2 µM 11% | [3]; at 3.7 µM -16% | [3]; at 11.0 µM -11% | [3]; at 33.0 µM -1% | [4]; at 1.2 µM 20% | [4]; at 3.7 µM 8% | [4]; at 11.0 µM 14% | [4]; at 33.0 µM 1% | [5]; at 1.2 µM 5% | [5]; at 3.7 µM 9% | [5]; at 11.0 µM 14% | [5]; at 33.0 µM 7% | [6]; [16] -6% | [7]; at 1.2 µM 8% | [7]; at 3.7 µM 21% | [7]; at 11.0 µM 15% | [7]; at 33.0 µM 16% | [8]; [16] 41% | [9]; at 1.2 µM 0% | [9]; at 3.7 µM 4% | [9]; [16] 21% | [9]; at 11.0 µM 14% | [9]; at 33.0 µM 11% | [10]; at 1.2 µM 21% | [10]; at 3.7 µM 8% | [10]; at 11.0 µM 15% | [10]; at 33.0 µM 35% | [11]; at 1.2 µM 10% | [11]; at 3.7 µM 10% | [11]; at 11.0 µM 0% | [11]; at 33.0 µM 6% | [12]; at 1.2 µM 25% | [12]; at 3.7 µM 13% | [12]; at 11.0 µM 3% | [12]; at 33.0 µM 18% | [13]; [16] 60% | [14]; at 1.2 µM -12% | [14]; at 3.7 µM -20% | [14]; at 11.0 µM -22% | [14]; at 33.0 µM -12%
active: [1]; at 100.0 µM 96% | [3]; at 100.0 µM 95% | [4]; [16] 73% | [4]; [17] 99% | [4]; at 50.0 µM 87.7% | [4]; at 100.0 µM 95% | [5]; [16] 71% | [5]; [17] 99% | [5]; at 50.0 µM 91% | [5]; at 100.0 µM 94% | [6]; [17] 95% | [6]; at 50.0 µM 88.3% | [7]; at 100.0 µM 95% | [8]; [17] 96% | [8]; at 50.0 µM 89.9% | [9]; [17] 75% | [9]; at 50.0 µM 89% | [9]; at 100.0 µM 97% | [10]; at 100.0 µM 96% | [11]; at 100.0 µM 95% | [12]; at 100.0 µM 95% | [13]; [17] 98% | [13]; at 50.0 µM 87.2% | [14]; at 100.0 µM 96%

O=[N+]([O-])c1ccc2[nH]c3c(-c4ccccc4)nccc3c2c1
inactive: [1]; at 1.2 µM -4% | [1]; at 3.7 µM -8% | [2]; at 1.2 µM 20% | [2]; at 3.7 µM 43% | [2]; at 11.0 µM 68% | [3]; at 1.2 µM -2% | [3]; at 3.7 µM -4% | [4]; at 1.2 µM -3% | [4]; at 3.7 µM 2% | [4]; [16] 10% | [5]; at 1.2 µM -4% | [5]; at 3.7 µM -6% | [5]; [16] -5% | [15]; at 1.2 µM -1% | [15]; at 3.7 µM -1% | [6]; [16] 10% | [7]; at 1.2 µM -8% | [7]; at 3.7 µM 38% | [8]; [16] -10% | [9]; at 1.2 µM 10% | [9]; [16] 52% | [10]; at 1.2 µM 0% | [10]; at 3.7 µM 43% | [11]; at 1.2 µM -2% | [11]; at 3.7 µM 15% | [12]; at 1.2 µM -12% | [12]; at 3.7 µM 0% | [13]; [16] 3%
active: [1]; at 11.0 µM 87% | [1]; at 33.0 µM 94% | [1]; at 100.0 µM 92% | [2]; at 33.0 µM 79% | [2]; at 100.0 µM 79% | [3]; at 11.0 µM 94% | [3]; at 33.0 µM 97% | [3]; at 100.0 µM 97% | [4]; at 11.0 µM 92% | [4]; at 33.0 µM 96% | [4]; [17] 96% | [4]; at 50.0 µM 98.8% | [4]; at 100.0 µM 96% | [5]; at 11.0 µM 96% | [5]; at 33.0 µM 98% | [5]; [17] 97% | [5]; at 50.0 µM 91.2% | [5]; at 100.0 µM 98% | [15]; at 11.0 µM 85% | [15]; at 33.0 µM 96% | [15]; at 100.0 µM 95% | [6]; [17] 98% | [6]; at 50.0 µM 93% | [7]; at 11.0 µM 96% | [7]; at 33.0 µM 96% | [7]; at 100.0 µM 96% | [8]; [17] 96% | [8]; at 50.0 µM 98.3% | [9]; at 3.7 µM 90% | [9]; at 11.0 µM 96% | [9]; at 33.0 µM 97% | [9]; [17] 97% | [9]; at 50.0 µM 98.8% | [9]; at 100.0 µM 96% | [10]; at 11.0 µM 96% | [10]; at 33.0 µM 98% | [10]; at 100.0 µM 98% | [11]; at 11.0 µM 96% | [11]; at 33.0 µM 97% | [11]; at 100.0 µM 97% | [12]; at 11.0 µM 93% | [12]; at 33.0 µM 97% | [12]; at 100.0 µM 96% | [13]; [17] 96% | [13]; at 50.0 µM 97.8%
